Measured values as given in the supplement of paper PMC10849652.
Targets with a hit are over-represented here; the source holds about 7,900 in all. About 0.6% of all pairs of compound and target were hits. A number with no mark means an inactive call.

Legend:
Assay in all cases: log2 fold change, soluble protein after heating vs DMSO (PISA); higher = thermal stabilisation; K562 cells, 10 uM, 30 min; active = over 0.2 and 3.5 SD of the protein, either way, in both replicates (recomputed)
[1] = compound: CC1=C(C=C(C=C1)NC(=O)C2=CC(=CC=C2)C(C)(C)C#N)NC3=CC4=C(C=C3)N=CN(C4=O)C
Method in brief: (§1)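 Soluble protein was defined as the supernatant after 21,000xg for 90 min. It came from K562 cells at 2×10^6 cells/mL given 10 μM compound for 30 min, heated in aliquots for 3 min across 48°C-58°C, pooled, and extracted in PBS with 0.5% NP-40 at 4°C, and was quantified by TMTpro 16plex LC-MS/MS with equalised channel sums. Thermal stability against control samples, from duplicates, is reported as log2 fold change.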

[2] = compound: CC1=C(C=C(C=C1)NC(=O)C2=CC(=CC=C2)N(C)C)NC(=O)C3=CC=C(C=C3)O
Method in brief: as §1

[3] = compound: CC1=CC=C(C=C1)SC2=C3C=C(SC3=CN=C2)C(=O)N
Method in brief: as §1

[4] = compound: CC1=NC(=CC=C1)C2=C(N=C(N2)C(C)(C)C)C3=CC4=NC=CN=C4C=C3
Method in brief: as §1

Nexturastat A = compound: CCCCN(Cc1ccc(C(=O)NO)cc1)C(=O)Nc1ccccc1 [Nexturastat A]
Method in brief: as §1

vemurafenib = compound: CCCS(=O)(=O)Nc1ccc(F)c(C(=O)c2c[nH]c3ncc(-c4ccc(Cl)cc4)cc23)c1F [vemurafenib]
Method in brief: as §1

[5] = compound: CCCS(=O)(=O)Nc1ccc(F)c(C(=O)c2c[nH]c3ncc(Cl)cc23)c1F
Method in brief: as §1

[6] = compound: CCCc1cc(C)[nH]c(=O)c1CNC(=O)c1cc(-c2ccnc(N3CCN(C)CC3)c2)cc2c1cnn2C(C)C
Method in brief: as §1

givinostat = compound: CCN(CC)Cc1ccc2cc(COC(=O)Nc3ccc(C(=O)NO)cc3)ccc2c1 [givinostat]
Method in brief: as §1

barasertib = compound: CCN(CCCOc1ccc2c(Nc3cc(CC(=O)Nc4cccc(F)c4)[nH]n3)ncnc2c1)CCOP(=O)(O)O [barasertib]
Method in brief: as §1

Chain of UniProt Q9Y6K0 (Q9Y6K0 whole entry, looked up): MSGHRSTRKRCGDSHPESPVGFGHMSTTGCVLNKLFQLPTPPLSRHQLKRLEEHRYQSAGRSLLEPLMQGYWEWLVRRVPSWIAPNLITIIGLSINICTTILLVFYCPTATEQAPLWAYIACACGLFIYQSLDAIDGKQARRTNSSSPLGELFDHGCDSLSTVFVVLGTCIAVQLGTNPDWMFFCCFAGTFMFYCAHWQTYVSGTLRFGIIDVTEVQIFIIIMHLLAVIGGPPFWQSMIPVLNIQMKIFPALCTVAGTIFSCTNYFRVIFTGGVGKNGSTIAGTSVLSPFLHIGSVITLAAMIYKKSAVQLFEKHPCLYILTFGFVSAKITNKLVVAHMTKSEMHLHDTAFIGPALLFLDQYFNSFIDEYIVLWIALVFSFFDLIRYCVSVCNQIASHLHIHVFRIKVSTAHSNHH
Chain of UniProt P68400 (P68400 whole entry, looked up): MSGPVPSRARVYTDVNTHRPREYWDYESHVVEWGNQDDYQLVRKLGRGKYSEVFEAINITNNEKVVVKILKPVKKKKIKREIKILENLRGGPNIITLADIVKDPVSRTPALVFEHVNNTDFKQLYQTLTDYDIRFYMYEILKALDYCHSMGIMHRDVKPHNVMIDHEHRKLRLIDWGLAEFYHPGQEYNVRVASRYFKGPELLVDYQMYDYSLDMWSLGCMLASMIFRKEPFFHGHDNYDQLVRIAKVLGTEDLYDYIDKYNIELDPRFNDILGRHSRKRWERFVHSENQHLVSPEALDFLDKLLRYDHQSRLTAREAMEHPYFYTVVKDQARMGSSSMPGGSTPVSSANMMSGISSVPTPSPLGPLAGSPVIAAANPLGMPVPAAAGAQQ
Chain of UniProt P48730 (P48730 whole entry, looked up): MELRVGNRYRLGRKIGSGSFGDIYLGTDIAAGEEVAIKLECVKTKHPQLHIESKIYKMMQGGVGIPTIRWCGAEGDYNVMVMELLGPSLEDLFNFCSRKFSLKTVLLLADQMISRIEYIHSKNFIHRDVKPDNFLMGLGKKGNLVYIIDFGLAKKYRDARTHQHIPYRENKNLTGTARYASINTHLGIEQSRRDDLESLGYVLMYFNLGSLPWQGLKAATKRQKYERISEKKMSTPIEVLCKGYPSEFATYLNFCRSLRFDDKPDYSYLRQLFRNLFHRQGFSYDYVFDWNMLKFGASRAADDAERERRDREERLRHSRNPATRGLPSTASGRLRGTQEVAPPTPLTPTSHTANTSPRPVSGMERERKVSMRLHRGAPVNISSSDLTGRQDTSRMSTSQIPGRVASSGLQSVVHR
Chain of UniProt P48729 (P48729 whole entry, looked up): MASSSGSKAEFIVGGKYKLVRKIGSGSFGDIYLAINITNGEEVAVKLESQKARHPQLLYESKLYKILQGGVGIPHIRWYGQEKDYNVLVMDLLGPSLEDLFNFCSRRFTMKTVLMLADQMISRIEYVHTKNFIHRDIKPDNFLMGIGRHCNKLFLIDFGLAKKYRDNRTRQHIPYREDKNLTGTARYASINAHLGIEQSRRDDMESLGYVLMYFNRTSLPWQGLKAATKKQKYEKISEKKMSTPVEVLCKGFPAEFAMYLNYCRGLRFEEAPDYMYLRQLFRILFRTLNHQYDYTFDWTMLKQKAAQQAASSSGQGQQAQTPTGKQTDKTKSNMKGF
Chain of UniProt Q96CF2 (Q96CF2 whole entry, looked up): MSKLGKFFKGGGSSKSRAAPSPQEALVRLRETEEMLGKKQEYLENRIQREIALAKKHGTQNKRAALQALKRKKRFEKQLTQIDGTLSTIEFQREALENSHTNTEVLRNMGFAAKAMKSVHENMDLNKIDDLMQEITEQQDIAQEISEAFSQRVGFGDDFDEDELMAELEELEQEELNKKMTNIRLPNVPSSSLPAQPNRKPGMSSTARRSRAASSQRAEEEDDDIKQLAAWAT
Chain of UniProt P23786 (P23786 whole entry, looked up): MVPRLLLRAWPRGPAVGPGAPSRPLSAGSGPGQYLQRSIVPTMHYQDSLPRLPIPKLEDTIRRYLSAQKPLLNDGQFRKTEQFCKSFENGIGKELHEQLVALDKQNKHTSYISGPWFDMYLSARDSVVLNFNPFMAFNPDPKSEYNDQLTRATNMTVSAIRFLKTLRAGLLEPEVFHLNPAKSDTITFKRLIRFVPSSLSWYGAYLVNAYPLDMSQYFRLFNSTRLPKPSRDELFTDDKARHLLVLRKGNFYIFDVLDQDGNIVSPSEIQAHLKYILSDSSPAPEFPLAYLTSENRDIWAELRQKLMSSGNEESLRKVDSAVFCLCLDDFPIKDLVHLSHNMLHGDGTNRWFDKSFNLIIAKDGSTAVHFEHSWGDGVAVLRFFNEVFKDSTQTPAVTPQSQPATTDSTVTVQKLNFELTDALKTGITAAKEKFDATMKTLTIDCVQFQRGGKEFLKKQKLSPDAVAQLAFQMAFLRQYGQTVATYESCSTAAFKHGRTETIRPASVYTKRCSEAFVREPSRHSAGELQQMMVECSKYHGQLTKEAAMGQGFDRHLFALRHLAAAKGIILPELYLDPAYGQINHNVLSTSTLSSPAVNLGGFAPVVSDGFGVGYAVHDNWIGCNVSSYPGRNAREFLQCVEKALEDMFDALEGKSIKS
Chain of UniProt P41240 (P41240 whole entry, looked up): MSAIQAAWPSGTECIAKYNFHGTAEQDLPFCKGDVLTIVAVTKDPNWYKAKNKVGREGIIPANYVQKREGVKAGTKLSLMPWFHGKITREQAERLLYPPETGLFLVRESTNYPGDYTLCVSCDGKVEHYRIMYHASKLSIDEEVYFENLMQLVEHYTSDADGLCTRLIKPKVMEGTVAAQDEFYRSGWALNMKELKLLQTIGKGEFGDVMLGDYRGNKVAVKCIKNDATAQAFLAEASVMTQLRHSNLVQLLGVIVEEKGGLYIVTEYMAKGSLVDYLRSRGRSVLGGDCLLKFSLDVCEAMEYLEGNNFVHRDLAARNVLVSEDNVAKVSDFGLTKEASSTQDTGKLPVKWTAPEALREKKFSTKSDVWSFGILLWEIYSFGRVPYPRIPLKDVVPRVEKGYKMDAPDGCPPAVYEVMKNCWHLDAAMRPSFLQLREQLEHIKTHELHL
Chain of UniProt O75794 (O75794 whole entry, looked up): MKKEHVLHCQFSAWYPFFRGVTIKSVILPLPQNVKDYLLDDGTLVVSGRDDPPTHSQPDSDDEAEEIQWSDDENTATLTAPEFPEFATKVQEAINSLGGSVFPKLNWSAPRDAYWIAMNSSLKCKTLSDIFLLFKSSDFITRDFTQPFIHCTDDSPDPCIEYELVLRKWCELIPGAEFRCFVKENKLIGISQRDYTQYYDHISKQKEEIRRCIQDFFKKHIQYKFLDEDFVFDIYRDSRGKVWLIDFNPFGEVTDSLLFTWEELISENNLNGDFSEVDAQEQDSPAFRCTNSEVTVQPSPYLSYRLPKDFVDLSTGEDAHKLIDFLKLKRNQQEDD
Chain of UniProt P20674 (P20674 whole entry, looked up): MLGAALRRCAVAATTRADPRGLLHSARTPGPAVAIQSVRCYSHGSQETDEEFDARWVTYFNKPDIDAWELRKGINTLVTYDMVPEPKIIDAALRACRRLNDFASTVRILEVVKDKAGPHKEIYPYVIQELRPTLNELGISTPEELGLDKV
Chain of UniProt Q9H444 (Q9H444 whole entry, looked up): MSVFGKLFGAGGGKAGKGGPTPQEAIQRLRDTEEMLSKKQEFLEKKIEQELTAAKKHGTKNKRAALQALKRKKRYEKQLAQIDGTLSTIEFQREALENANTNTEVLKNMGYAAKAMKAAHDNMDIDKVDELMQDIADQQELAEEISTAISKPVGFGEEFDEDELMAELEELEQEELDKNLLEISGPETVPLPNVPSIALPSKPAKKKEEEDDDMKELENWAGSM
Chain of UniProt P42575 (P42575 whole entry, looked up): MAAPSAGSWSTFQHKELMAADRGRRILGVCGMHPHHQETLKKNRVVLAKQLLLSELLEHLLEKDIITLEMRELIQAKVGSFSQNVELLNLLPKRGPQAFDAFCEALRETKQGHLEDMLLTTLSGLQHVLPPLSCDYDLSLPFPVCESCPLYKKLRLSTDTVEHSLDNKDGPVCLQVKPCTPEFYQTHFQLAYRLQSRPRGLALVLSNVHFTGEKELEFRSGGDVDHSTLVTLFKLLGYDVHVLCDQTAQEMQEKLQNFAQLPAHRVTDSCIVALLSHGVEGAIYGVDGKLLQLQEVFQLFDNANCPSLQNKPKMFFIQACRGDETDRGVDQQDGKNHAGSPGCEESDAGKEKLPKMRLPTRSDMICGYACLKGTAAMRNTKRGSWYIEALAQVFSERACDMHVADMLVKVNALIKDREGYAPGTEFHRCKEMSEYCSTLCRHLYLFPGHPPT
Chain of UniProt P09497 (P09497 whole entry, looked up): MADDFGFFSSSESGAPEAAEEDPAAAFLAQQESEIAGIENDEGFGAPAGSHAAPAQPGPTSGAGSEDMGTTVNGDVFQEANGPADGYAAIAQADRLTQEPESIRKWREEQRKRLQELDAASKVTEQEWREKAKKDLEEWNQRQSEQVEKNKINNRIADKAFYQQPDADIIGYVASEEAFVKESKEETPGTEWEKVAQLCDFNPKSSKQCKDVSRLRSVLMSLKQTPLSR
Chain of UniProt O95319 (O95319 whole entry, looked up): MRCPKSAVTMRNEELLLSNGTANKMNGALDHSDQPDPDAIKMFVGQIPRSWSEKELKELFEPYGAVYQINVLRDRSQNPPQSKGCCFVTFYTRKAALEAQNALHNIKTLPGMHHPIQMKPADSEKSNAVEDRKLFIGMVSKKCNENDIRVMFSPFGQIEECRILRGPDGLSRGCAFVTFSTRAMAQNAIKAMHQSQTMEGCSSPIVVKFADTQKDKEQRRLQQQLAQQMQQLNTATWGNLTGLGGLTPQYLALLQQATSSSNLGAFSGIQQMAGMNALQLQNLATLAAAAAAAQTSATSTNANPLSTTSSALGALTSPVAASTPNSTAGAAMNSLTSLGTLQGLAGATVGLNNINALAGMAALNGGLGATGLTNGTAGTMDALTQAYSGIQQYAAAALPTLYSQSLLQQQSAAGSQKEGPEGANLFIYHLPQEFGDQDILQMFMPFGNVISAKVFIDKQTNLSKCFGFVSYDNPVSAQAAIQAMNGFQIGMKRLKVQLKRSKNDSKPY

Target	log2 fold change [1]	log2 fold change [2]	log2 fold change [3]	log2 fold change [4]	log2 fold change (Nexturastat A)	log2 fold change (vemurafenib)	log2 fold change [5]	log2 fold change [6]	log2 fold change (givinostat)	log2 fold change (barasertib)
CMTR1 (UniProt Q8N1G2)	-0.012	-0.003	-0.021	0.083	-0.069	0.03	0.005	-0.004	-0.062	0.054
CAMK2G isoform 6 (UniProt Q13555)	0.048	-0.055	0.131	-0.011	0.094	-0.026	0.11	0.15	0.025	0.065
CNN2 (UniProt Q99439)	0.034	-0.037	0.035	0.023	-0.042	0.085	0.073	0.003	0.063	0.077
CHMP4C (UniProt Q96CF2)	-0.173	-0.01	0.02	0.081	0.443 (active)	0.019	-0.022	-0.021	-0.07	0.01
CDK11B (UniProt P21127)	-0.079	0.214	-0.109	0.071	0.038	0.029	-0.064	-0.063	0.114	0.028
CPD (UniProt O75976)	-0.017	0	-0.01	-0.016	-0.001	-0.017	-0.021	-0.062	0.016	0.011
CLTB (UniProt P09497)	-0.003	-0.025	-0.007	0.037	-0.039	-0.009	-0.012	-0.036	0.047	-0.023
CSNK1A1 (UniProt P48729)	-0.021	0.03	-0.006	-0.12	0.028	-0.006	0	0.031	0.037	0
CBS (UniProt P35520)	0.031	-0.001	0.004	0.019	-0.08	-0.021	-0.004	-0.016	-0.135	0.02
CDKN2AIP (UniProt Q9NXV6)	0.046	-0.01	-0.076	0.008	0.052	0.043	-0.053	0.023	0.012	-0.017
CSNK1D (UniProt P48730)	-0.001	0.003	-0.033	-0.018	0.117	0.081	-0.047	0.015	-0.254	-0.032
CHMP4B (UniProt Q9H444)	0.181	0.008	-0.073	0.007	-0.04	-0.036	-0.126	-0.02	-0.061	0.001
CHCHD2 (UniProt Q9Y6H1)	0.019	-0.037	0.282	0.004	-0.047	-0.028	-0.019	-0.09	-0.042	0.008
CIT isoform 4 (UniProt O14578)	-0.105	0.017	-0.003	-0.032	-0.02	-0.012	0.01	0.002	0.033	0.047
CSNK2A1 (UniProt P68400)	-0.047	-0.004	-0.044	0.025	0.034	0.006	0.008	-0.018	-0.003	-0.024
CELF2 isoform 3 (UniProt O95319)	0.075	0.01	0.112	-0.006	-0.025	0.065	0.005	-0.02	-0.008	0.001
COA6 isoform 2 (UniProt Q5JTJ3)	-0.054	-0.012	0.767 (active)	0.036	0.007	-0.041	-0.009	-0.089	-0.02	-0.042
CHD4 isoform 2 (UniProt Q14839)	0.011	-0.028	0.062	-0.014	0.087	0.068	0.116	0.101	0.154	0.121
CDK13 (UniProt Q14004)	0.045	0.027	-0.047	0.056	-0.212	-0.056	-0.037	-0.011	-0.021	-0.029
CSK (UniProt P41240)	0.325 (active)	-0.091	-0.01	0.019	-0.046	0.072	0.054	0.034	0.035	0.004
C1D (UniProt Q13901)	0.058	0.002	-0.015	-0.045	-0.053	-0.046	-0.175	-0.019	-0.002	0.104
CDC123 (UniProt O75794)	-0.033	0.006	0.043	0.048	0.013	0.011	0.02	0.038	-0.01	0.028
CEPT1 (UniProt Q9Y6K0)	0.048	0.068	0.005	0.069	-0.123	0.123	0.016	-0.122	-0.023	0.013
CLUH, A0A494C0R8	0.008	-0.077	-0.02	0.124	0.068	-0.121	-0.072	0.016	0.092	-0.043
CPT2 (UniProt P23786)	0.313	-0.105	0.035	0.019	-0.417	0.042	0.007	0.016	0.474	0.013
CASP2 (UniProt P42575)	0.025	0.001	0.215	0.056	0.004	0.026	0.193	0.086	0.039	0.026
CLPTM1L (UniProt Q96KA5)	-0.014	0.01	0.03	0.022	-0.032	0.045	0.016	-0.015	0.009	0.021
COX5A (UniProt P20674)	-0.005	-0.074	0	-0.016	0.072	0.165	-0.114	-0.093	-0.092	0.085
CDC42EP1 (UniProt Q00587)	-0.005	0.034	-0.002	0.073	0.022	0.011	-0.022	0.075	0.15	-0.004
